Laboratory results published in the supplement of paper PMC4466140.

target: CaNbp2; experiment: SPOT peptide array binding signal intensity (averaged, normalized) (arbitrary units (background-subtracted, floor 0; scale differs between SH3 domains)); higher = stronger binding of the SH3 domain to the peptide
Method in brief: (§1)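 Four yeast species supplied the SH3 domains, which were expressed as GST fusions in E. coli BL21(DE3) and purified on glutathione Sepharose. Incubation with cellulose membranes carrying synthetic 15-mer peptides, cysteines exchanged for serines, ran overnight at 4°C at 10 μg/ml in TBS-based blocking buffer. Binding signal is reported as normalized, background-subtracted spot intensity averaged over replicates, in arbitrary units not shared between domains.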

Binder	SPOT peptide array binding signal intensity
MKRSRPSRSIPYTTP	421
RRASLFPRDPKRLRP	464

target: CaRvs167; experiment: as above
Method in brief: as §1

Binder	SPOT peptide array binding signal intensity
MKRSRPSRSIPYTTP	18.3
RRASLFPRDPKRLRP	8.67

target: CaRvs167-3; experiment: as above
Method in brief: as §1

Binder	SPOT peptide array binding signal intensity
MKRSRPSRSIPYTTP	2
RRASLFPRDPKRLRP	80.2

target: CaSho1; experiment: as above
Method in brief: as §1

Binder	SPOT peptide array binding signal intensity
MKRSRPSRSIPYTTP	250
RRASLFPRDPKRLRP	430

target: CaSla1-D1-D2; experiment: as above
Method in brief: as §1

Binder	SPOT peptide array binding signal intensity
MKRSRPSRSIPYTTP	60
RRASLFPRDPKRLRP	87.5

target: CaSla1-D3; experiment: as above
Method in brief: as §1

Binder	SPOT peptide array binding signal intensity
MKRSRPSRSIPYTTP	14
RRASLFPRDPKRLRP	≤ 0

target: ScAbp1; experiment: as above
Method in brief: as §1

Binder	SPOT peptide array binding signal intensity
MKRSRPSRSIPYTTP	20
RRASLFPRDPKRLRP	284

target: ScBbc1; experiment: as above
Method in brief: as §1

Binder	SPOT peptide array binding signal intensity
MKRSRPSRSIPYTTP	18.8
RRASLFPRDPKRLRP	18.2

target: ScBem1-D1; experiment: as above
Method in brief: as §1

Binder	SPOT peptide array binding signal intensity
MKRSRPSRSIPYTTP	7
RRASLFPRDPKRLRP	173

target: ScBzz1-D1; experiment: as above
Method in brief: as §1

Binder	SPOT peptide array binding signal intensity
MKRSRPSRSIPYTTP	27
RRASLFPRDPKRLRP	30.5

target: ScBzz1-D2; experiment: as above
Method in brief: as §1

Binder	SPOT peptide array binding signal intensity
MKRSRPSRSIPYTTP	23
RRASLFPRDPKRLRP	104

target: ScCyk3; experiment: as above
Method in brief: as §1

Binder	SPOT peptide array binding signal intensity
MKRSRPSRSIPYTTP	37
RRASLFPRDPKRLRP	108

target: ScFus1; experiment: as above
Method in brief: as §1

Binder	SPOT peptide array binding signal intensity
MKRSRPSRSIPYTTP	129
RRASLFPRDPKRLRP	282

target: ScHof1; experiment: as above
Method in brief: as §1

Binder	SPOT peptide array binding signal intensity
MKRSRPSRSIPYTTP	0.5
RRASLFPRDPKRLRP	4

target: ScHse1; experiment: as above
Method in brief: as §1

Binder	SPOT peptide array binding signal intensity
MKRSRPSRSIPYTTP	570
RRASLFPRDPKRLRP	1890

target: ScLsb1; experiment: as above
Method in brief: as §1

Binder	SPOT peptide array binding signal intensity
MKRSRPSRSIPYTTP	10.2
RRASLFPRDPKRLRP	14.5

target: ScLsb2; experiment: as above
Method in brief: as §1

Binder	SPOT peptide array binding signal intensity
MKRSRPSRSIPYTTP	4
RRASLFPRDPKRLRP	1

target: ScLsb3; experiment: as above
Method in brief: as §1

Binder	SPOT peptide array binding signal intensity
MKRSRPSRSIPYTTP	320
RRASLFPRDPKRLRP	248

target: ScLsb4; experiment: as above
Method in brief: as §1

Binder	SPOT peptide array binding signal intensity
MKRSRPSRSIPYTTP	72
RRASLFPRDPKRLRP	4.5

target: ScMyo3; experiment: as above
Method in brief: as §1

Binder	SPOT peptide array binding signal intensity
MKRSRPSRSIPYTTP	10.5
RRASLFPRDPKRLRP	0.5

target: ScMyo5; experiment: as above
Method in brief: as §1

Binder	SPOT peptide array binding signal intensity
MKRSRPSRSIPYTTP	8
RRASLFPRDPKRLRP	2

target: ScNbp2; experiment: as above
Method in brief: as §1

Binder	SPOT peptide array binding signal intensity
MKRSRPSRSIPYTTP	620
RRASLFPRDPKRLRP	308

target: ScPex13; experiment: as above
Method in brief: as §1

Binder	SPOT peptide array binding signal intensity
MKRSRPSRSIPYTTP	10
RRASLFPRDPKRLRP	≤ 0

target: ScRvs167; experiment: as above
Method in brief: as §1

Binder	SPOT peptide array binding signal intensity
MKRSRPSRSIPYTTP	19.8
RRASLFPRDPKRLRP	16.3

target: ScSho1; experiment: as above
Method in brief: as §1

Binder	SPOT peptide array binding signal intensity
MKRSRPSRSIPYTTP	351
RRASLFPRDPKRLRP	992

target: ScSla1-D1-D2; experiment: as above
Method in brief: as §1

Binder	SPOT peptide array binding signal intensity
MKRSRPSRSIPYTTP	126
RRASLFPRDPKRLRP	1000

target: ScSla1-D3; experiment: as above
Method in brief: as §1

Binder	SPOT peptide array binding signal intensity
MKRSRPSRSIPYTTP	43.5
RRASLFPRDPKRLRP	20

target: SpAbp1-D1; experiment: as above
Method in brief: as §1

Binder	SPOT peptide array binding signal intensity
MKRSRPSRSIPYTTP	507
RRASLFPRDPKRLRP	152

target: SpBbc1; experiment: as above
Method in brief: as §1

Binder	SPOT peptide array binding signal intensity
MKRSRPSRSIPYTTP	15.5
RRASLFPRDPKRLRP	7

target: SpBzz1-D1; experiment: as above
Method in brief: as §1

Binder	SPOT peptide array binding signal intensity
MKRSRPSRSIPYTTP	239
RRASLFPRDPKRLRP	609

target: SpBzz1-D2; experiment: as above
Method in brief: as §1

Binder	SPOT peptide array binding signal intensity
MKRSRPSRSIPYTTP	1.5
RRASLFPRDPKRLRP	≤ 0

target: SpCyk3; experiment: as above
Method in brief: as §1

Binder	SPOT peptide array binding signal intensity
MKRSRPSRSIPYTTP	14
RRASLFPRDPKRLRP	1

target: SpHof1; experiment: as above
Method in brief: as §1

Binder	SPOT peptide array binding signal intensity
MKRSRPSRSIPYTTP	50.2
RRASLFPRDPKRLRP	184

target: SpHof1-2; experiment: as above
Method in brief: as §1

Binder	SPOT peptide array binding signal intensity
MKRSRPSRSIPYTTP	30
RRASLFPRDPKRLRP	44.5

target: SpHof1-3; experiment: as above
Method in brief: as §1

Binder	SPOT peptide array binding signal intensity
MKRSRPSRSIPYTTP	244
RRASLFPRDPKRLRP	352

target: SpHse1; experiment: as above
Method in brief: as §1

Binder	SPOT peptide array binding signal intensity
MKRSRPSRSIPYTTP	177
RRASLFPRDPKRLRP	420

target: SpLsb1; experiment: as above
Method in brief: as §1

Binder	SPOT peptide array binding signal intensity
MKRSRPSRSIPYTTP	4.5
RRASLFPRDPKRLRP	4.25

target: SpLsb4; experiment: as above
Method in brief: as §1

Binder	SPOT peptide array binding signal intensity
MKRSRPSRSIPYTTP	580
RRASLFPRDPKRLRP	98

target: SpMyo1; experiment: as above
Method in brief: as §1

Binder	SPOT peptide array binding signal intensity
MKRSRPSRSIPYTTP	82.5
RRASLFPRDPKRLRP	2

target: SpNbp2; experiment: as above
Method in brief: as §1

Binder	SPOT peptide array binding signal intensity
MKRSRPSRSIPYTTP	224
RRASLFPRDPKRLRP	348

target: SpPex13; experiment: as above
Method in brief: as §1

Binder	SPOT peptide array binding signal intensity
MKRSRPSRSIPYTTP	16
RRASLFPRDPKRLRP	17

target: SpRvs167; experiment: as above
Method in brief: as §1

Binder	SPOT peptide array binding signal intensity
MKRSRPSRSIPYTTP	10.8
RRASLFPRDPKRLRP	11.3

target: SpSla1-D1-D2; experiment: as above
Method in brief: as §1

Binder	SPOT peptide array binding signal intensity
MKRSRPSRSIPYTTP	≤ 0
RRASLFPRDPKRLRP	≤ 0

target: SpSla1-D3; experiment: as above
Method in brief: as §1

Binder	SPOT peptide array binding signal intensity
MKRSRPSRSIPYTTP	7
RRASLFPRDPKRLRP	19

target: AgAbp1; experiment: as above
Method in brief: as §1

Binder	SPOT peptide array binding signal intensity
RRASLFPRDPKRLRP	89.5

target: AgBbc1; experiment: as above
Method in brief: as §1

Binder	SPOT peptide array binding signal intensity
RRASLFPRDPKRLRP	87.5

target: AgBem1-D1; experiment: as above
Method in brief: as §1

Binder	SPOT peptide array binding signal intensity
RRASLFPRDPKRLRP	169

target: AgBzz1-D1; experiment: as above
Method in brief: as §1

Binder	SPOT peptide array binding signal intensity
RRASLFPRDPKRLRP	87

target: AgBzz1-D2; experiment: as above
Method in brief: as §1

Binder	SPOT peptide array binding signal intensity
RRASLFPRDPKRLRP	49

target: AgCyk3; experiment: as above
Method in brief: as §1

Binder	SPOT peptide array binding signal intensity
RRASLFPRDPKRLRP	3

target: AgFus1; experiment: as above
Method in brief: as §1

Binder	SPOT peptide array binding signal intensity
RRASLFPRDPKRLRP	223

target: AgHof1; experiment: as above
Method in brief: as §1

Binder	SPOT peptide array binding signal intensity
RRASLFPRDPKRLRP	22.2

target: AgHse1; experiment: as above
Method in brief: as §1

Binder	SPOT peptide array binding signal intensity
RRASLFPRDPKRLRP	1070

target: AgLsb1; experiment: as above
Method in brief: as §1

Binder	SPOT peptide array binding signal intensity
RRASLFPRDPKRLRP	1

target: AgLsb4; experiment: as above
Method in brief: as §1

Binder	SPOT peptide array binding signal intensity
RRASLFPRDPKRLRP	112

target: AgMyo5; experiment: as above
Method in brief: as §1

Binder	SPOT peptide array binding signal intensity
RRASLFPRDPKRLRP	2.5

target: AgNbp2; experiment: as above
Method in brief: as §1

Binder	SPOT peptide array binding signal intensity
RRASLFPRDPKRLRP	107

target: AgRvs167; experiment: as above
Method in brief: as §1

Binder	SPOT peptide array binding signal intensity
RRASLFPRDPKRLRP	0.5

target: AgSho1; experiment: as above
Method in brief: as §1

Binder	SPOT peptide array binding signal intensity
RRASLFPRDPKRLRP	67.5

target: AgSla1-D1-D2; experiment: as above
Method in brief: as §1

Binder	SPOT peptide array binding signal intensity
RRASLFPRDPKRLRP	116

target: AgSla1-D3; experiment: as above
Method in brief: as §1

Binder	SPOT peptide array binding signal intensity
RRASLFPRDPKRLRP	7.5

target: CaAbp1-D1; experiment: as above
Method in brief: as §1

Binder	SPOT peptide array binding signal intensity
RRASLFPRDPKRLRP	520

target: CaAbp1-D2; experiment: as above
Method in brief: as §1

Binder	SPOT peptide array binding signal intensity
RRASLFPRDPKRLRP	362

target: CaBbc1; experiment: as above
Method in brief: as §1

Binder	SPOT peptide array binding signal intensity
RRASLFPRDPKRLRP	304

target: CaBem1-D1; experiment: as above
Method in brief: as §1

Binder	SPOT peptide array binding signal intensity
RRASLFPRDPKRLRP	83

target: CaBzz1-D1; experiment: as above
Method in brief: as §1

Binder	SPOT peptide array binding signal intensity
RRASLFPRDPKRLRP	131

target: CaBzz1-D2; experiment: as above
Method in brief: as §1

Binder	SPOT peptide array binding signal intensity
RRASLFPRDPKRLRP	128

target: CaCyk3; experiment: as above
Method in brief: as §1

Binder	SPOT peptide array binding signal intensity
RRASLFPRDPKRLRP	39

target: CaFus1; experiment: as above
Method in brief: as §1

Binder	SPOT peptide array binding signal intensity
RRASLFPRDPKRLRP	724

target: CaHof1; experiment: as above
Method in brief: as §1

Binder	SPOT peptide array binding signal intensity
RRASLFPRDPKRLRP	1.5

target: CaHse1; experiment: as above
Method in brief: as §1

Binder	SPOT peptide array binding signal intensity
RRASLFPRDPKRLRP	13.2

target: CaLsb1; experiment: as above
Method in brief: as §1

Binder	SPOT peptide array binding signal intensity
RRASLFPRDPKRLRP	0.25

target: CaLsb4; experiment: as above
Method in brief: as §1

Binder	SPOT peptide array binding signal intensity
RRASLFPRDPKRLRP	58.5

target: CaMyo5; experiment: as above
Method in brief: as §1

Binder	SPOT peptide array binding signal intensity
RRASLFPRDPKRLRP	4.5
